Experimental data taken from PubChem BioAssay (Tox21).
Values joined by “and” are separate entries in the source; they are usually repeats but may differ in a detail not shown here. Equal values may be shown once. Records with an inconclusive call do not appear. A structure can be active in one record and inactive in another. Active and inactive are the calls of the source. Unless noted, calls follow the shape of the full dose curve.

How the values were obtained:
[1] = Nuclear factor erythroid 2-related factor 2/antioxidant responsive element (Nrf2/ARE) small molecule agonists: qHTS cell viability counter screen in human keratinocytes (AID 1919968; active = well fitted cell-killing curve with a large enough effect in the repeat runs; also: nearly all actives have a fitted effect of over 55% in size)
In short: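 Parallel cytotoxicity read: KeratinoSens HaCaT cells, compound treatment 23 h, viability by CellTiter-Fluor fluorescence 1 h post-reagent.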

[2] = Nuclear factor erythroid 2-related factor 2/antioxidant responsive element (Nrf2/ARE) small molecule agonists: luciferase reporter gene qHTS assay in human keratinocytes (AID 1919969); also: nearly all actives have a fitted effect of over 35% in size; also: potency is read from the fitted curve at half-maximal effect
[3] = biological target: Gonadotropin-releasing hormone receptor (Homo sapiens) (UniProt P30968); assay: Human gonadotropin-releasing hormone receptor (GnRHR) small molecule agonists, calcium flux assay in GnRHR-HEK293 cells (AID 1920063); also: nearly all actives have a fitted effect of over 35% in size
In short: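 Calcium flux, agonist mode, human GnRHR stably integrated in HEK293; dye 1 h at 37 C before compound; Ex/Em=480/540 kinetic read, 3 min; 15 concentrations, triplicate.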

[4] = G protein-coupled receptor (GPCR) small molecule agonists, calcium flux assay: HEK293 wild type cell line counter screen (AID 1920065)
In short: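 Non-specific calcium responders were flagged by adding DMSO-dissolved compounds to dye-loaded cells and reading 480/540 nm fluorescence each second for 3 min; ATP served as positive control.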

[5] = p53 small molecule agonists, cell-based qHTS assay with human liver microsomes (AID 1963577)
In short: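 p53RE-bla cells, 4,000/well, compound added after 5 h, with human liver microsomes 0.5 mg/mL and NADPH 0.5 mg/mL final; 16 h at 37 C, then LiveBLAzer 2 h RT, fluorescence.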

[6] = p53 small molecule agonists, cell-based qHTS assay with rat liver microsomes (AID 1963578); also: potency is read from the fitted curve at half-maximal effect
In short: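 p53RE-bla cells, 4,000/well, pre-incubated 5 h, then given compounds plus rat liver microsomes (0.5 mg/mL final) and NADPH (0.5 mg/mL final). Incubation 16 h at 37 C; beta-lactamase reporter read by LiveBLAzer fluorescence after 2 h at room temperature.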

[7] = p53 small molecule agonists, cell-based qHTS assay with human liver microsomes: qHTS cell viability counter screen (AID 1963579); also: nearly all actives have a fitted effect of over 45% in size
In short: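 p53RE-bla cells, 4,000/well, dosed 5 hours after plating, with human liver microsomes (0.5 mg/mL final) plus NADPH (0.5 mg/mL final), 16 hours at 37 C. Viability read as CellTiter-Glo luminescence after 30 min at room temperature.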

[8] = p53 small molecule agonists, cell-based qHTS assay with rat liver microsomes: qHTS cell viability counter screen (AID 1963580); also: nearly all actives have a fitted effect of over 45% in size
In short: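 After the beta-lactamase ratio was read, CellTiter-Glo was added to the same wells and luminescence measured at 30 min; cells had been treated 16 h at 37 C with compounds, rat liver microsomes and NADPH (0.5 mg/mL final each).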

[9] = p53 small molecule agonists, cell-based qHTS assay: qHTS cell viability counter screen (AID 1963581); also: nearly all actives have a fitted effect of over 45% in size
In short: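 Multiplexed with the reporter read, a CellTiter-Glo step (30 min, room temperature) gauges ATP-based viability of HCT-116 p53RE-bla cells after 16 h compound incubation at 37 C.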

[10] = p53 small molecule agonists, cell-based qHTS assay (AID 1963582; active = well fitted activation curve with a large enough effect in the signal ratio in the repeat runs, not every such curve was filed as active; the % refers to the signal ratio; also: potency is read from the fitted curve at half-maximal effect)
In short: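 Beta-lactamase reporter cells (p53RE-bla) treated with compounds for 16 h at 37 C; FRET substrate, 2 h, room temperature; fluorescence intensity.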

[11] = biological target: 5-hydroxytryptamine receptor 2A (Homo sapiens) (UniProt P28223); assay: 5-hydroxytryptamine receptor 2A (HTR2A) small molecule antagonists, cell-based qHTS assay (AID 1963586); also: nearly all actives have a fitted effect of over 45% in size
In short: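 CHO cells stably expressing human HTR2A were plated for 18 h at 37 C, then loaded with calcium dye for 1 h. Compounds were preincubated 5 min at room temperature before DOI (4 nM solution) was added. Kinetic fluorescence was read for 3 min.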

[12] = biological target: 5-hydroxytryptamine receptor 2A (Homo sapiens) (UniProt P28223); assay: 5-hydroxytryptamine receptor 2A (HTR2A) small molecule agonists, cell-based qHTS assay (AID 1963587); also: nearly all actives have a fitted effect of over 30% in size
In short: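 CHO cells stably expressing human HTR2A, plated 18 h, loaded with calcium dye 1 h at 37 C. Agonist mode: compounds added and intracellular calcium fluorescence recorded kinetically for 2 min at 1 sec intervals.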

[13] = biological target: Muscarinic acetylcholine receptor M1 (Homo sapiens) (UniProt P11229); assay: Cholinergic receptor muscarinic 1 (CHRM1) small molecule antagonists, cell-based qHTS assay (AID 1963588); also: nearly all actives have a fitted effect of over 40% in size; also: potency is read from the fitted curve at half-maximal effect
In short: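 Compounds were tested at 15 concentrations in three independent runs. Dye-loaded CHRM1-CHO cells were exposed 5 min at room temperature before stimulation by acetylcholine added at 50nM. Intracellular calcium was read kinetically on FDSS for 3 min.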

[14] = biological target: Muscarinic acetylcholine receptor M1 (Homo sapiens) (UniProt P11229); assay: Cholinergic receptor muscarinic 1 (CHRM1) small molecule agonists, cell-based qHTS assay (AID 1963589); also: nearly all actives have a fitted effect of over 35% in size
In short: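 qHTS, 15-point titration, 3 independent runs: compounds pin-transferred onto dye-loaded CHRM1-CHO cells (human M1), calcium fluorescence followed every second to detect agonism.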

[15] = cAMP Responsive Elements (CRE) small molecule agonists, cell-based qHTS assay (AID 1963590)
In short: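 Quantitative HTS for CRE agonists: HEK 293T CRE-bla cells, overnight plating, 3 h compound incubation at 37 C/5% CO2, then 2 h room-temperature LiveBLAzer B/G FRET substrate loading.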

[16] = cAMP Responsive Elements (CRE) small molecule antagonists, cell-based qHTS assay (AID 1963591; active = well fitted inhibition curve with a large enough effect in the signal ratio in the repeat runs, not every such curve was filed as active; the % refers to the signal ratio)
In short: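 Fluorescence intensity from cleaved LiveBLAzer B/G substrate (2 h, room temperature) quantified CRE-bla activity in HEK 293T cells exposed 3 h to compound with 0.25 uM final NKH477.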

[17] = biological target: Beta-2 adrenergic receptor (Homo sapiens) (UniProt P07550); assay: Adrenergic beta2 receptor (ADRB2) small molecule antagonists, cell-based qHTS assay (AID 1963592); also: series mostly up to about 92 µM; nearly all actives have a fitted effect of over 50% in size
In short: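 Assay format: CHO-ADRB2 cells, 18-20hr seeding at 37C/5% CO2, then compound plus 1nM isoproterenol agonist mix for 0.5hr RT. Homogeneous time-resolved fluorescence cAMP detection after 1hr, expressed as 665/615 nm ratio.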

[18] = biological target: D(2) dopamine receptor (Homo sapiens) (UniProt P14416); assay: Dopamine D2 receptor (DRD2) small molecule agonists, cell-based qHTS assay (AID 1963594); also: nearly all actives have a fitted effect of over 35% in size
In short: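 HEK293 cells stably expressing human DRD2, pre-treated with PDE inhibitor Ro20-1724 (0.1 mM final) and compound 10 min at room temperature, then stimulated with NKH477 (200nM […]) for 30 min. cAMP read by HTRF (665/620 nm).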

[19] = biological target: D(2) dopamine receptor (Homo sapiens) (UniProt P14416); assay: Dopamine D2 receptor (DRD2) small molecule antagonists, cell-based qHTS assay (AID 1963595; active = well fitted inhibition curve with a large enough effect in the signal ratio in the repeat runs, with a control signal flat; the % refers to the signal ratio)
In short: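 Readout: HTRF cAMP, cAMP-d2 competing with cellular cAMP for anti-cAMP cryptate, read after 1 h. Cells: DRD2-HEK293. Conditions: 0.1 mM Ro20-1724, 12 nM quinpirole, 200 nM NKH477, 30 min RT.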

[20] = biological target: Beta-2 adrenergic receptor (Homo sapiens) (UniProt P07550); assay: Adrenergic beta2 receptor (ADRB2) small molecule agonists, cell-based qHTS assay (AID 1963593);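 also: CHO cells stably overexpressing human ADRB2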
In short: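 CHO cells stably over-expressing ADRB2 were plated overnight at 37C, then dosed with compounds plus a stimulation mix containing 100uM IBMX and 25uM Ro-20-1724 for 0.5hr at room temperature. cAMP was measured by HTRF competition, 1hr.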

Measured: Potency

Sequence of Beta-2 adrenergic receptor (Homo sapiens) (P07550 whole entry, looked up): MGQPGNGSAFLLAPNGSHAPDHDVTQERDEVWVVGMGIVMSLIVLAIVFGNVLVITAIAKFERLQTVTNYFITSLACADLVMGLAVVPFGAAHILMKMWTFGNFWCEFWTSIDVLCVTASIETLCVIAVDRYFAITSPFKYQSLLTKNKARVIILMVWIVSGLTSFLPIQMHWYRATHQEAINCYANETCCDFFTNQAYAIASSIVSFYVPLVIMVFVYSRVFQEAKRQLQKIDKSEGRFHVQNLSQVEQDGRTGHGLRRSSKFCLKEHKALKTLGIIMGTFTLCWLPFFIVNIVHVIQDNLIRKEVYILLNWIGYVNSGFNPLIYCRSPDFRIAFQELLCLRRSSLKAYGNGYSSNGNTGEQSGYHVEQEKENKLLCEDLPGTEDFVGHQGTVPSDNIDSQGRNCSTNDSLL
Sequence of Gonadotropin-releasing hormone receptor (Homo sapiens) (P30968 whole entry, looked up): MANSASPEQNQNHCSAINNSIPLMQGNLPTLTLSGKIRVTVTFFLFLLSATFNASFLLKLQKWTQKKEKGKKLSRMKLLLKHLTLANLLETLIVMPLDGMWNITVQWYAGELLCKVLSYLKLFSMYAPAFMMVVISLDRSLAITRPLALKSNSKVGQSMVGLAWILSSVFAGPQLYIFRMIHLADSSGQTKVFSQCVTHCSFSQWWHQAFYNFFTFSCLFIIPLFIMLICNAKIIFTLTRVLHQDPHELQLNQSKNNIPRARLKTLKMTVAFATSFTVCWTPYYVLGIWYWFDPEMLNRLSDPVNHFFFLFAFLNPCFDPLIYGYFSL
Sequence of Muscarinic acetylcholine receptor M1 (Homo sapiens) (P11229 whole entry, looked up): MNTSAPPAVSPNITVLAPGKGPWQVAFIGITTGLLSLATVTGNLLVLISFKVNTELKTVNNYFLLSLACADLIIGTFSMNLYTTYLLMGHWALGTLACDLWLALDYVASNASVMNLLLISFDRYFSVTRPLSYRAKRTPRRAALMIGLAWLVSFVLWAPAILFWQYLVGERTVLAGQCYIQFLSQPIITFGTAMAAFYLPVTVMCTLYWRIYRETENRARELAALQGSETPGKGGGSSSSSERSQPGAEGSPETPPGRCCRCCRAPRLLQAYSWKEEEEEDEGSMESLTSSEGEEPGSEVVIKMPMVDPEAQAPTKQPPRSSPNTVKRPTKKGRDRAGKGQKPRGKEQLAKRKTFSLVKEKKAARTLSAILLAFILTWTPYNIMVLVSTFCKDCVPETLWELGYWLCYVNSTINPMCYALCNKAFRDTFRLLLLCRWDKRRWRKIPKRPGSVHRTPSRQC
Sequence of D(2) dopamine receptor (Homo sapiens) (P14416 whole entry, looked up): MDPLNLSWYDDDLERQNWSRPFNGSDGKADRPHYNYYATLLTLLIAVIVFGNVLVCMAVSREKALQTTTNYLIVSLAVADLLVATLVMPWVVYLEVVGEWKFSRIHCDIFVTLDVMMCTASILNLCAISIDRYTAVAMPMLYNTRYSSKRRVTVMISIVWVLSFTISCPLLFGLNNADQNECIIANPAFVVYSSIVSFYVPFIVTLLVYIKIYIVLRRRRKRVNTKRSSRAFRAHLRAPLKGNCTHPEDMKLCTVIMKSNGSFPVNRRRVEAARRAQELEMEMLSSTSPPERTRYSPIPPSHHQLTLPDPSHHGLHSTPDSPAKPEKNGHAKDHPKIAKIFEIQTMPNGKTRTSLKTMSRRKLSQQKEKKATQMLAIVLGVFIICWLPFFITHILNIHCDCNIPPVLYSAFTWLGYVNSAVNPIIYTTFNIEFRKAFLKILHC
Sequence of 5-hydroxytryptamine receptor 2A (Homo sapiens) (P28223 whole entry, looked up): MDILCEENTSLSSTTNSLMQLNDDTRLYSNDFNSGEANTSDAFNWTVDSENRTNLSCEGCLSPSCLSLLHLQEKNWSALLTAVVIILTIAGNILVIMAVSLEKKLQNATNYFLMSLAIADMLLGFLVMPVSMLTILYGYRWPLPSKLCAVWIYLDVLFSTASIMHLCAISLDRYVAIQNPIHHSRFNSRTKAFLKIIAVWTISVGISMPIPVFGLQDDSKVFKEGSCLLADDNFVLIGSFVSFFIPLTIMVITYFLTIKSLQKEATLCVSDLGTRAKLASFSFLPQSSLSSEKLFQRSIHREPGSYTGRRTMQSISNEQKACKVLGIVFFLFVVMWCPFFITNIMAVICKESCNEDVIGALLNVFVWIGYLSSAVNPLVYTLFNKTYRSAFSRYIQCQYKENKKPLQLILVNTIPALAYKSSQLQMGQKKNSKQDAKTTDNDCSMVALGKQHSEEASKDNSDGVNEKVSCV

CC(C)=CCO
not listed: [20]
inactive: all other assays above

CCO[Si](CCCN)(OCC)OCC
not listed: [14] | [18]
inactive: all other assays above

O=C1CCCCCN1
not listed: [12] | [20]
inactive: all other assays above

NNc1ccc(C(=O)O)cc1
active: [2] 22 µM and 30.9 µM
not listed: [20]
inactive: all other assays above

Cc1c(C(N)=O)cc([N+](=O)[O-])cc1[N+](=O)[O-]
not listed: [13] | [20]
inactive: all other assays above

CS(=O)(=O)OCCCCOS(C)(=O)=O
not listed: [11] | [12] | [13] | [14] | [16]
inactive: all other assays above

CN(C)CCC(c1ccccc1)c1ccccn1 (stereo not drawn)
inactive and 3.26 µM (active): [13]
inactive: all other assays above

C[C@]12CC[C@@H]3c4ccc(O)cc4CC[C@H]3[C@@H]1C[C@@H](O)[C@@H]2O
not listed: [11] | [12] | [13] | [14]
inactive: all other assays above

NC(N)=NC(N)=NCCc1ccccc1
not listed: [10]
inactive: all other assays above

CC(=O)C1=C(C)[C@@H]2C[C@@]3(C1)[C@H](C)CC[C@H]3C2(C)C
not listed: [4] | [7] | [17]
inactive: all other assays above

CC(=O)[C@@]1(O)CC[C@H]2[C@@H]3C[C@H](C)C4=CC(=O)C=C[C@]4(C)[C@@]3(F)[C@@H](O)C[C@@]21C
not listed: [11] | [12] | [13] | [14]
inactive: all other assays above

CCCCNC(=O)NS(=O)(=O)c1ccc(N)cc1
not listed: [11] | [20]
inactive: all other assays above

CN(C)Cc1cc(CN(C)C)c(O)c(CN(C)C)c1
not listed: [4] | [8] | [14] | [16] | [20]
inactive: all other assays above

c1ccc2c(c1)c1cccc3ccc4cccc2c4c31
45.4 µM (active) and inactive: [10]
active: [6] 32.2 µM
not listed: [11] | [12] | [13] | [14] | [15] | [20]
inactive: all other assays above

CCOCCO
not listed: [15] | [20]
inactive: all other assays above

Brc1ccc(Br)c(Br)c1
not listed: [10] | [20]
inactive: all other assays above
